In all, about 81,000 sequences were measured (“one-hybrid fitness for binding parS DNA”: median about -0.17, highest 2% from about 0.51 on). The sample holds the highest values, similar sequences and a random draw of the others, so the mix is not that of the screen.
B1: Caulobacter ParB omega fusion; a variant is named by its letters at X, in order, B8GW30 (parent)
chain: MESVVVGEPGMSEGRRGLGRGLSALLGEVDAAPAQAPGEQLGGSREAPIEILQRNPDQPRRTFREEDLEDLSNSIREKGVLQPILVRPSPDTAGEYQIVAGERAWRAAQRAGLKTVPIMVRELDDLAVLEIGIIENVQRADLNVLEEALSYKVLMEKFERTQENIAQTIGKSXSHVANXMRLLXLPDEVQSYLVSGELTAXHARAIAAAADPVALAKQIIEGGLSVRETEALARKAPNLSAGKSKGGRPPRVKDTDTQALESDLSSVLGLDVSIDHRGSTGTLTITYATLEQLDDLCNRLTRGI

Variants of: B1
Assay: one-hybrid fitness for binding parS DNA (scaled: cognate 1, non-cognate 0); higher = stronger binding
Details: with parS DNA site
Procedure, shortened: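 Pre- and post-selection plasmids were Illumina-sequenced, three replicate libraries were pooled, and any variant with under 10 reads was removed. The libraries were Caulobacter ParB with four specificity codons randomised, selected in E. coli USO through a HIS3 reporter whose site is 19 bp from the promoter. Cells grew 48 hours at 37°C on M9 without histidine, with 0.1 mM IPTG and 5 mM 3-AT. Fitness is the log change in variant-to-wild-type read ratio, rescaled against cognate and non-cognate.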

Row | Variant | one-hybrid fitness for binding parS DNA
1 | AIHE | ≤ 0.2
2 | NKPL | ≤ 0.2
3 | WVGM | ≤ 0.2
4 | CMEW | ≤ 0.2
5 | NDFI | ≤ 0.2
6 | KPTT | ≤ 0.2
7 | WGPD | ≤ 0.2
8 | RTGN | 0.44
9 | RHGS | 0.888
10 | RKGS | 0.833
11 | RKGD | ≤ 0.2
12 | RKGN | 0.429
13 | RTGD | ≤ 0.2
14 | RIGP | ≤ 0.2
15 | RHGN | 0.363
16 | RIGN | 0.477
17 | RHGD | ≤ 0.2
18 | RTGS | 0.92
19 | RIGS | 0.959
20 | NELG | ≤ 0.2
21 | VCTS | ≤ 0.2
22 | QDQT | ≤ 0.2
23 | APQI | ≤ 0.2

Row | Variant | one-hybrid fitness for binding parS DNA
24 | TGHY | ≤ 0.2
25 | LTYE | ≤ 0.2
26 | FDTS | ≤ 0.2
27 | VQYL | ≤ 0.2
28 | GTNP | ≤ 0.2
29 | RIGY | 0.51
30 | RSGN | 0.46
31 | RSGS | 0.983
32 | RCGY | 0.43
33 | RSGD | ≤ 0.2
34 | LCDD | ≤ 0.2
35 | TNCY | ≤ 0.2
36 | FSDT | ≤ 0.2
37 | KCRM | ≤ 0.2
38 | RMIK | ≤ 0.2
39 | RMPR | ≤ 0.2
40 | RMPH | ≤ 0.2
41 | RMIQ | ≤ 0.2
42 | RMPT | 0.625
43 | RMIT | 0.752
44 | VQYW | ≤ 0.2
45 | INEC | ≤ 0.2
46 | RQWY | 0.418

Row | Variant | one-hybrid fitness for binding parS DNA
47 | TEPE | ≤ 0.2
48 | RSAN | 0.426
49 | RSAC | 0.932
50 | RPAC | ≤ 0.2
51 | REAC | ≤ 0.2
52 | RSAH | 0.226
53 | RCAC | 1.02
54 | IILS | ≤ 0.2
55 | TCRI | ≤ 0.2
56 | KHHT | ≤ 0.2
57 | HMNT | ≤ 0.2
58 | RTIG | 0.98
59 | RTPG | 0.764
60 | RTPP | ≤ 0.2
61 | RTIK | ≤ 0.2
62 | RTPQ | ≤ 0.2
63 | RTIF | 0.233
64 | KRWW | ≤ 0.2
65 | KLNR | ≤ 0.2
66 | NHAA | ≤ 0.2
67 | RHFA | 0.516
68 | RHAA | 0.534
69 | VDYT | ≤ 0.2

Row | Variant | one-hybrid fitness for binding parS DNA
70 | NQNT | ≤ 0.2
71 | HAPR | ≤ 0.2
72 | EKTR | ≤ 0.2
73 | RGKA | 0.475
74 | RWVA | 0.329
75 | RFVA | 0.44
76 | DHKA | ≤ 0.2
77 | RWYA | 0.348
78 | RFKA | 0.571
79 | RPKA | ≤ 0.2
80 | RHVA | 0.499
81 | RHKA | 0.692
82 | RWKA | 0.574
83 | RCKA | 0.844
84 | PFKA | ≤ 0.2
85 | KSVS | ≤ 0.2
86 | ATSF | ≤ 0.2
87 | PVTI | ≤ 0.2
88 | GNRN | ≤ 0.2
89 | MTHT | ≤ 0.2
90 | IATE | ≤ 0.2
91 | REKA | ≤ 0.2
92 | RDKA | ≤ 0.2

Row | Variant | one-hybrid fitness for binding parS DNA
93 | RSKA | 0.716
94 | QRTQ | ≤ 0.2
95 | GFIG | ≤ 0.2
96 | RLRT | 0.834
97 | RLSK | ≤ 0.2
98 | RLRR | ≤ 0.2
99 | RLRM | 0.376
100 | RLWT | 0.889
101 | RLGR | ≤ 0.2
102 | RLWP | 0.201
103 | RLGF | 0.278
104 | RLSM | 0.329
105 | RLST | 0.939
106 | RLGT | 0.925
107 | RLWH | 0.3
108 | FKLC | ≤ 0.2
109 | YRAS | 0.283
110 | WVWC | ≤ 0.2
111 | TRNR | ≤ 0.2
112 | QCLA | ≤ 0.2
113 | HCDK | ≤ 0.2
114 | RLYQ | ≤ 0.2
115 | RLCD | ≤ 0.2

Row | Variant | one-hybrid fitness for binding parS DNA
116 | RLYM | 0.364
117 | RLYT | 0.943
118 | RLQT | 0.946
119 | RLCT | 0.923
120 | RLQK | ≤ 0.2
121 | RLLP | ≤ 0.2
122 | RLLD | 0.231
123 | RLCP | ≤ 0.2
124 | RLLT | 0.961
125 | RLQF | 0.229
126 | YINM | ≤ 0.2
127 | QHNA | ≤ 0.2
128 | HQSH | ≤ 0.2
129 | KQRG | ≤ 0.2
130 | FYRR | ≤ 0.2
131 | EMVC | ≤ 0.2
132 | TCPF | ≤ 0.2
133 | RLHR | ≤ 0.2
134 | RLHY | 0.473
135 | RLHT | 0.937
136 | RHNF | ≤ 0.2
137 | RHYG | 0.95
138 | RHPG | 0.451

Row | Variant | one-hybrid fitness for binding parS DNA
139 | RHYD | ≤ 0.2
140 | RHNR | ≤ 0.2
141 | REQG | ≤ 0.2
142 | RHIG | 0.705
143 | RHNG | 0.953
144 | RHIF | ≤ 0.2
145 | RHQG | 0.973
146 | RHQR | ≤ 0.2
147 | RHYP | ≤ 0.2
148 | HCSV | ≤ 0.2
149 | DCCS | ≤ 0.2
150 | HYWT | ≤ 0.2
151 | QSAL | ≤ 0.2
152 | FRKP | ≤ 0.2
153 | GIVG | ≤ 0.2
154 | PFTT | ≤ 0.2
155 | ALPV | ≤ 0.2
156 | QCAF | ≤ 0.2
157 | RHDG | 0.917
158 | RHHK | ≤ 0.2
159 | RHDD | ≤ 0.2
160 | RHCG | 0.95

From a collection of fitness landscapes (doi:10.1016/j.celrep.2020.107928)
